From ChEMBL document CHEMBL3433997, “St. Jude Leishmania screening dataset” (2016)

Columns and labels:
Assay type in all cases: functional
[1] = target: Solute carrier family 2, facilitated glucose transporter member 1 (Homo sapiens) (UniProt P11166); test: ST_JUDE_LEISH: Cytotoxicity at 2uM final concentration against transgenic Leishmania Mexicana promastigotes LmGLUT1 that are glucose transport deficient and complemented with the human glucose transporter GLUT1. Activity is measured by DNA content using SYBR green in vitro
Solute carrier family 2, facilitated glucose transporter member 1 (Homo sapiens), sequence (P11166 whole entry): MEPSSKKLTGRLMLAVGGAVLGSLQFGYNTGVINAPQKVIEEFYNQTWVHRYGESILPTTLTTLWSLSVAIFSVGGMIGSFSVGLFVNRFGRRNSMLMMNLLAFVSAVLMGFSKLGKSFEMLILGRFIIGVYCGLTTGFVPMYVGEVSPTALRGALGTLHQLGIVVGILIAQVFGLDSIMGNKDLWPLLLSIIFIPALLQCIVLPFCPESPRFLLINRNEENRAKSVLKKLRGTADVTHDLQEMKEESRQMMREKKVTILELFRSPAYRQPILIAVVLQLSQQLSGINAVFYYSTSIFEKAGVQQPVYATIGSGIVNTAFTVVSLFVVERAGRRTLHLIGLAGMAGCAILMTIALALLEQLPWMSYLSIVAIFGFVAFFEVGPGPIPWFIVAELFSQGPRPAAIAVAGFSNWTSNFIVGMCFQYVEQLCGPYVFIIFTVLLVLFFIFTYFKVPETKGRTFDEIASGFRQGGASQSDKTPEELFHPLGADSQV

[2] = target: Hexose transporter 1 (Plasmodium falciparum) (UniProt O97467); test: ST_JUDE_LEISH: Cytotoxicity at 2uM final concentration against transgenic Leishmania Mexicana promastigotes LmPfHT that are glucose transport deficient and complemented with the Plasmodium falciparum hexose transporter. Activity is measured by DNA content using SYBR green in vitro
[3] = target: Glucose transporter (Leishmania mexicana) (UniProt O61059); test: ST_JUDE_LEISH: Cytotoxicity at 2uM final concentration against transgenic Leishmania Mexicana promastigotes LmGT2 that are glucose transport deficient and complemented with the L. Mexicana glucose transporter 2. Activity is measured by DNA content using SYBR green in vitro

Compound	inhibition [1] [%]	inhibition [2] [%]	inhibition [3] [%]
COc1cc(C)cc(CN2CCC(Cc3ccccc3)CC2)c1O	0.53	0.17	1.48
Cc1noc(C)c1-c1cccc(C(=O)NC2CCN(CCNC(=O)C(c3ccccc3)c3ccccc3)CC2)c1	2.71	1.09	1.64
Cc1occc1C(=O)Nc1nc(-c2ccccn2)nc2ccsc12	78.6	73.2	70
O=[N+]([O-])c1ccc2nc(Nc3ccc(Cl)c(Cl)c3)c(Nc3ccc(Cl)c(Cl)c3)nc2c1	0.54	1.45	1.69
O=[N+]([O-])c1cc(/C=N/Nc2nc3ccccc3[nH]2)ccc1O	8.03	8.49	4.27
COc1ccc(C=CC(=O)NC(=O)c2ccccc2OC(=O)c2ccccc2)cc1OC	2.48	2.16	1.89
CC(C)CNC(=O)c1ccc(-c2cccc(CN3CCC(N4CCCC4)CC3)c2)nc1	2.51	2.17	1.53
N=C(N)Nc1nc(-c2cccc(NC(=O)NCC(c3ccccc3)c3ccccc3)c2)cs1	0.2	2.14	0.5
COc1ccc(Nc2nc(N3CCCC3)c3ccccc3n2)cc1	17.6	19.6	14.3
Cc1cc(-c2ccc(O)c(CNC3CCCCC3)c2)cnc1N	0.43	10.3	0.95
O=C(Nc1ccccc1)Nc1cccc(-c2nn3c(OCCN4CCCC4)cccc3c2-c2ccncc2)c1	5.75	6.38	6.34
Cc1ccccc1N1CCN(c2ccc(C(=O)Nc3ccccc3)cn2)CC1	9.19	7.8	3.84
Cc1nc2c(s1)c(=O)cc(CCc1cccc(F)c1F)n2CC(=O)N(Cc1ccc(-c2ccc(C(F)(F)F)cc2)cc1)C1CCN(C(C)C)CC1	1.07	0.83	1.78
